Test results reported in PubChem BioAssay AID463173 (ICCB-Longwood Screening Facility, Harvard Medical School, 2010).
Hit rate of the full screen: of about 52,000 compounds, about 1,700 (3.3%) were called active. Shown is part of a subset that was picked to be rich in actives. Values without a mark were called inactive. No stated cut-off is given here; in the data, active means survival mostly below about 52% (no sharp cut-off); inactive means mostly above about 56%.

test system: Wild type; assay: S. aureus survival, RN4220 and DeltatarO strains – OD600, teichoic acid synthesis inhibitors, primary screen (AID 463173); conditions: S. aureus RN4220 wild type/DeltatarO growth, OD600, 18 h, active compounds read low, screened at 18.75 µg/mL (by protocol)

Question: How did the survival turn out when `COc1cc(Cl)c(C)cc1NC(=O)CSCc1nc(-c2ccc(OC)c(OC)c2)no1` was run?
Answer: Its survival is 73%.

Question: Which survival does the source give for `CCOC(=O)Cn1c(=O)n(-c2ccccc2OC)c2nc(-c3ccc(C(C)C)cc3)nc(C(N)=O)c21` here?
Answer: Its survival is 82%.

Question: For `N#Cc1c(NC(=O)c2ccco2)sc2c1CCCC2`, which survival is on record?
Answer: The survival was 104%.

Question: How did the survival turn out when `Cc1ccccc1CNC(=O)Cc1csc2ccccc12` was run?
Answer: Its survival is 94%.

Question: How did the survival turn out when `Cc1c(C(=O)Nc2ccccc2Br)oc2ccc(S(=O)(=O)N3CCCCCC3)cc12` was run?
Answer: Its survival is 83%.

Question: `Cc1cccc(C)c1NC(=O)c1ccc2c(c1)nnn2C1CCCC1` was tested. Which survival did it give?
Answer: The survival was -6% (active).

Question: Which survival does the source give for `CC1CCCN(c2c(S(=O)(=O)c3ccccc3)cnc3ccc(Cl)cc23)C1` (stereo not drawn) here?
Answer: The survival was 121%.

Question: For `Cc1ccc(S(=O)(=O)c2nc(-c3cccc(C)c3)oc2N2CCCCC2)cc1`, which survival is on record?
Answer: Its survival is 2% (active).

Question: Which survival does the source give for `Cc1cccc(NC(=O)CCNS(=O)(=O)c2ccc3c(c2)CCCC(=O)N3)c1C` here?
Answer: Its survival is 80%.

Question: With `O=C(CSc1nnc(-c2cccc(F)c2)o1)N1c2ccccc2Sc2ccccc21` as the compound, how does the survival read?
Answer: The survival was 103%.

Question: `Cc1cccc(S(=O)(=O)Nc2cccc(-c3ccc(N4CCCCC4)nn3)c2)c1` was tested. Which survival did it give?
Answer: Its survival is 69%.

Question: How did the survival turn out when `CC(=O)c1cccc(-n2c(=O)c3c4c(sc3n(Cc3ccccc3Cl)c2=O)CN(C(C)=O)CC4)c1` was run?
Answer: The survival was 88%.

Question: For `CCOc1ccc(NC(=O)C(CC)n2c(=O)c(-c3ccccc3NC(C)=O)nc3ccccc32)cc1` (stereo not drawn), which survival is on record?
Answer: The survival was 64%.

Question: With `CSc1nc2sc3c(c2c(=O)n1-c1ccc(C)cc1)CCCC3` as the compound, how does the survival read?
Answer: The survival was 51%.

Question: Which survival does the source give for `CCCc1ccc(OC(C)c2nc(-c3ccc(-n4cccc4)cc3)no2)cc1` (stereo not drawn) here?
Answer: The survival was 56%.

Question: For `Cc1nc2c(C(=O)NCCc3ccccc3)cnn2c(C)c1Cc1c(F)cccc1Cl`, which survival is on record?
Answer: The survival was 71%.

Question: With `CCc1ccc(NC(=O)CSc2nc3c(sc4ccccc43)c(=O)n2CCN(CC)CC)cc1` as the compound, how does the survival read?
Answer: Its survival is 73%.

Question: How did the survival turn out when `CCCN1CCN(CCCNC(=O)c2ccc3c(c2)sc2nc(-c4ccc(OCC)cc4)cn23)CC1` was run?
Answer: The survival was 36%.

Question: For `Cc1nn(CC(=O)NCc2ccccc2Cl)c(=O)c2nn(-c3ccccc3)c(C)c12`, which survival is on record?
Answer: Its survival is 130%.

Question: For `COc1cccc(-c2ncnn2-c2sc3c(c2C#N)CCCCC3)c1OC`, which survival is on record?
Answer: The survival was 72%.

Question: For `Cc1ccccc1Nc1c(-c2ccc(Cl)s2)nc2cccc(C)n12`, which survival is on record?
Answer: The survival was 80%.

Question: How did the survival turn out when `Cc1ccc(CCNC(=O)CSCc2nc(-c3ccc(C)cc3)oc2C)cc1` was run?
Answer: The survival was 27%.

Question: Which survival does the source give for `CCCN(CCC)S(=O)(=O)c1ccc(C(=O)N2CCn3c4c(c5cc(C)ccc53)CCCC42)cc1` (stereo not drawn) here?
Answer: The survival was 82%.

Question: How did the survival turn out when `O=C(Nc1nc2c(s1)CCCCCC2)Nc1ccc(F)cc1F` was run?
Answer: The survival was -2% (active).

Question: How did the survival turn out when `O=C(CCc1ccccc1)Nc1ccccc1` was run?
Answer: The survival was 105%.

Question: For `CCCCOc1ccc(C2=NC(c3ccncc3)=Nc3ccc(Br)cc3N2)cc1`, which survival is on record?
Answer: The survival was -4% (active).

Question: How did the survival turn out when `Cc1nn(C(=O)COc2ccc(Cl)cc2)c(C)c1Sc1ccccc1` was run?
Answer: The survival was 88%.

Question: How did the survival turn out when `CC(C)OCCCNC(=O)c1ccc(Cn2c(=O)c3cccn3c3cccnc32)cc1` was run?
Answer: The survival was 111%.

Question: With `CCc1ccc(-n2c(=O)c3cccnc3n2CC(=O)Nc2cc(OC)ccc2OC)cc1` as the compound, how does the survival read?
Answer: Its survival is 74%.

Question: `CC(=O)c1ccc(NC(=O)CCn2nc(C)c(S(=O)(=O)N3CCC(C)CC3)c2C)cc1` was tested. Which survival did it give?
Answer: The survival was -6% (active).

Question: For `C=C(C)Cn1c(SCC(=O)c2ccccc2)nc2sc3c(c2c1=O)CCCC3`, which survival is on record?
Answer: The survival was 84%.

Question: For `Cc1ccc(CN2COc3c(Cl)cc4c(-c5ccccc5)cc(=O)oc4c3C2)cc1`, which survival is on record?
Answer: The survival was 87%.

Question: With `COc1ccc(Cn2c(CNS(=O)(=O)c3ccc(C)c(C)c3)nc3cccnc32)cc1` as the compound, how does the survival read?
Answer: The survival was -1% (active).

Question: How did the survival turn out when `Cc1ccc(Nc2nc3ccccc3nc2-n2nc(C)cc2C)c(Cl)c1` was run?
Answer: The survival was 88%.

Question: For `Cc1cccc(N2CCN(C(=O)C3CCN(Cc4nc(-c5ccc(Cl)cc5)oc4C)CC3)CC2)c1C`, which survival is on record?
Answer: Its survival is 47%.

Question: How did the survival turn out when `Cc1nc2nc(SCC(=O)NCCc3ccc(Cl)cc3)nn2c(C)c1Cc1c(F)cccc1Cl` was run?
Answer: Its survival is -2% (active).

Question: Which survival does the source give for `COc1ccc(NC(=O)[C@H](Cc2ccccc2)N2Cc3ccccc3C2=O)cc1OC` here?
Answer: The survival was 94%.

Question: For `CCOc1ccc(OCC)c(NC(=O)c2cc(CN3CCOCC3)on2)c1`, which survival is on record?
Answer: Its survival is 72%.

Question: Which survival does the source give for `CCN(CC)CCN(C(=O)c1ccc(C(=O)OC)cc1)c1nc2ccc(Cl)cc2s1` here?
Answer: Its survival is -6% (active).

Question: Which survival does the source give for `Cc1ccc(C)c(N2CCN(c3nc4ccc(C)cc4nc3-n3nc(C)cc3C)CC2)c1` here?
Answer: Its survival is 86%.

Question: Which survival does the source give for `CCCNC(=O)Cn1nc(-c2ccc(C)cc2)c2cnc3ccc(CC)cc3c21` here?
Answer: The survival was 10% (active).

Question: For `Cc1ccc(NC(=O)CN2C(=O)C(c3ccccc3)=NC23CCCCC3)cc1C`, which survival is on record?
Answer: The survival was 89%.

Question: Which survival does the source give for `Clc1cccc(N2CCN(c3ncnc4c3nc3n4CCCC3)CC2)c1` here?
Answer: The survival was 117%.

Question: `CCC1CN(S(=O)(=O)c2cc(-c3cc(C)no3)ccc2OC)c2cc(C)ccc2O1` (stereo not drawn) was tested. Which survival did it give?
Answer: The survival was 120%.

Question: With `Cc1ccc(C(=O)COC(=O)CCC(=O)Nc2ccc(Oc3ccccc3)cc2)cc1` as the compound, how does the survival read?
Answer: The survival was 90%.

Question: How did the survival turn out when `COc1ccc(N2CC3=C(C2=O)C(c2ccc(Br)cc2)NC(=O)N3C)cc1` (stereo not drawn) was run?
Answer: The survival was 156%.

Question: `O=C(Nc1ccc(Cl)c(Cl)c1)N1CCC(c2ccccc2)C1` (stereo not drawn) was tested. Which survival did it give?
Answer: Its survival is 71%.

Question: For `CCCn1c(N2CCN(C(=O)Nc3ccc(OC)cc3)CC2)nc2ccccc21`, which survival is on record?
Answer: Its survival is 94%.

Question: For `CCOC(=O)c1cnc2ccc(OCC)cc2c1N1CCN(c2ccccc2F)CC1`, which survival is on record?
Answer: The survival was -12% (active).

Question: With `Cc1onc(-c2c(Cl)cccc2Cl)c1C(=O)n1c(C)nc2ccccc21` as the compound, how does the survival read?
Answer: Its survival is 105%.

Question: How did the survival turn out when `CCOC(=O)c1cnc2c(OC)cccc2c1Nc1cccc(O)c1` was run?
Answer: Its survival is 73%.

Question: `CCOC(=O)c1cnc2c(C)cc(C)cc2c1Nc1ccc(N2CCOCC2)cc1` was tested. Which survival did it give?
Answer: Its survival is 15%.

Question: Which survival does the source give for `COc1ccc(-c2cc(C(=O)N3CCN(c4ccccc4)CC3)no2)cc1` here?
Answer: The survival was 16% (active).

Question: With `CC(C)(C)OC(=O)N1CCC(c2c(C(=O)NCc3cccs3)cnn2-c2ccc(F)cc2F)CC1` as the compound, how does the survival read?
Answer: Its survival is 81%.

Question: With `COC(=O)c1cc2oc(C)cc2n1Cc1ccc(Br)cc1F` as the compound, how does the survival read?
Answer: Its survival is 48%.

Question: For `CCCC(C)C(=O)Nc1nnc(C(F)(F)F)s1` (stereo not drawn), which survival is on record?
Answer: Its survival is 100%.

Question: With `COc1ccc(N2CCN(C(c3ccccc3)c3nnc(-c4ccccc4Cl)o3)CC2)cc1` (stereo not drawn) as the compound, how does the survival read?
Answer: The survival was 22%.

Question: With `COc1cc(CNCCSc2nnnn2C)cc(Cl)c1OCc1ccccc1` as the compound, how does the survival read?
Answer: Its survival is 59%.

Question: How did the survival turn out when `O=C(Nc1ccccc1)NC1(C(=O)Nc2ccc(-n3cnnn3)cc2)CCCCC1` was run?
Answer: Its survival is 123%.

Question: `COCCn1c(CCC(=O)Nc2ccc(OC)c(OC)c2)nc2cccnc21` was tested. Which survival did it give?
Answer: Its survival is 90%.

Question: `Cc1ccc(OC(=O)CSc2nnc(CNC(=O)c3ccccc3)o2)cc1` was tested. Which survival did it give?
Answer: Its survival is 87%.

Question: With `CCn1c2c(c(=O)n3ncc(C(=O)Nc4ccc(OC(F)(F)F)cc4)c13)CN(Cc1ccc(OC)cc1)CC2` as the compound, how does the survival read?
Answer: The survival was 83%.

Question: For `Cc1ccc(CNC(=O)C(=O)Nc2c3c(nn2-c2ccccc2)CSC3)cc1`, which survival is on record?
Answer: The survival was 82%.

Question: `COc1ccc(-c2nc(-c3ccccc3)c(-c3ccc(O)cc3)[nH]2)cc1` was tested. Which survival did it give?
Answer: Its survival is 3% (active).

Question: `CCCSc1ncc(Cl)c(C(=O)Nc2scc(-c3ccc(C)cc3)c2C(=O)OCC)n1` was tested. Which survival did it give?
Answer: The survival was 87%.

Question: Which survival does the source give for `CCCCN(CC)CCNc1ncnc2onc(-c3ccc(Cl)cc3)c12` here?
Answer: The survival was 82%.

Question: How did the survival turn out when `Cc1ccc(-c2nc(N3CCCC(C)C3)c3ccccc3n2)cc1` (stereo not drawn) was run?
Answer: The survival was -2% (active).

Question: Which survival does the source give for `O=C(c1ccc(F)cc1)n1nc(-c2ccccc2)nc1NCc1ccco1` here?
Answer: Its survival is 9% (active).
